Measurements taken from ChEMBL document CHEMBL3988442, “University of Dundee, Small-Polar-MMV Screening Library” (2021).
The whole screen tested about 66,000 compounds, of which about 960 (1.5%) showed an effect of 50% or more. The entries come from a sample that favours strong results as a whole.

Tested on: Trypanosoma brucei
Assay: Trypanosoma brucei 72 hour study
Type: functional, organism-based
Parameters: scale not given: in the data most compounds retested in dose-response had high values

OC[C@H]1CCCN1c1nccc(-c2cncnc2C2CCCCC2)n1
Percent Effect (30.3 µM, […]): -14.29%

OC[C@H]1CCCN1c1nccc(-c2c[nH]nc2C2CCCCC2)n1
Percent Effect (30.3 µM, […]): 98.96%

OC[C@@H]1CCCN1c1nccc(-c2c[nH]nc2-c2ccncc2)n1
Percent Effect (30.3 µM, […]): 21.87%

CCc1noc(C(C)N(C)CC(=O)Nc2ccc(Br)cc2C)n1 (stereo unspecified)
Percent Effect (30 µM, 30.03 µM): -22.21%

COc1ncccc1CN1C[C@@H]2COC[C@]2(COCC(=O)N(C)C)C1.O=C(O)C(F)(F)F.O=C(O)C(F)(F)F
Percent Effect (30 µM, 30.03 µM): -7.446%

Clc1ccccc1C1(c2ccnc(-c3ncccn3)n2)CCNCC1
Percent Effect (30 µM, 30.03 µM): 30.19%

Clc1ccccc1C1(c2ccnc(C3CC3)n2)CCNCC1
Percent Effect (30 µM, 30.03 µM): -58.64%

Clc1ccccc1C1(c2ccnc(CC3CC3)n2)CCNCC1
Percent Effect (30 µM, 30.03 µM): 25.18%

CC(C)c1nccc(C2(c3ccccc3Cl)CCNCC2)n1
Percent Effect (30 µM, 30.03 µM): -6.514%

Clc1ccccc1C1(c2ccnc(C3CCCC3)n2)CCNCC1
Percent Effect (30 µM, 30.03 µM): 101.7%

CC(C)(C)c1nccc(C2(c3ccccc3Cl)CCNCC2)n1
Percent Effect (30 µM, 30.03 µM): 98.68%

CC1(C)CC(N(Cc2ccccc2)Cc2ncc[nH]2)CC(C)(C)N1.O=C(O)CC(O)(CC(=O)O)C(=O)O
Percent Effect (30.3 µM, […]): 10.45%

CCN1CCN(C)C2(CCN(Cc3ccsc3)CC2)C1=O.O=C(O)C(F)(F)F.O=C(O)C(F)(F)F
Percent Effect (30.3 µM, […]): -66.4%

O=C(O)C(F)(F)F.O=C1COC2(CCN(Cc3ccoc3)CC2)CN1
Percent Effect (30 µM, 30.03 µM): -33.82%

O=C(O)C(F)(F)F.O=C(c1cnccn1)N1CCCC2(CCN(c3ncccn3)C2)C1 (stereo unspecified)
Percent Effect (30 µM, 30.03 µM): -0.826%

CC(=O)N1CCN(S(=O)(=O)c2ccc(C)c(F)c2)CC1
Percent Effect (30 µM, 30.03 µM): 0.5413%

c1ccc2c(c1)CCN(c1nc(N3CCOCC3)c3nn[nH]c3n1)C2
Percent Effect (30.3 µM, […]): -17%

Cc1nc(CO[C@@H]2CN(Cc3ccsc3)[C@@H]3COC[C@@H]32)cs1.O=C(O)C(F)(F)F
Percent Effect (30 µM, 30.03 µM): -15.95%

CCOCCOC(C)C(=O)NCc1cn2cc(Br)ccc2n1 (stereo unspecified)
Percent Effect (30 µM, 30.03 µM): 14.67%

CC(C)COCCC(=O)NCc1cn2cc(Br)ccc2n1
Percent Effect (30 µM, 30.03 µM): -7.155%

CCOCCCC(=O)NCc1cn2cc(Br)ccc2n1
Percent Effect (30 µM, 30.03 µM): 54.92%

OC1(CNCCN2CCCc3ccccc32)CCNC1 (stereo unspecified)
Percent Effect (30.3 µM, […]): 6.012%

OC1(CNCCCN2CCCc3ccccc32)CNCCOC1 (stereo unspecified)
Percent Effect (30.3 µM, […]): 12.14%

OC1(CNCCCN2CCc3ccccc32)CCNC1 (stereo unspecified)
Percent Effect (30.3 µM, […]): 99.09%

Cl.O=C(CCn1c(C(F)(F)F)cc2cccnc21)N1CCOCC1
Percent Effect (30.3 µM, […]): -52.3%

CN(CCOc1cccc(F)c1)Cc1nc2c(cnn2C)c(=O)[nH]1
Percent Effect (30.3 µM, […]): -16.26%

Cc1cc(O)c(OCC(=O)/N=c2\[nH]c(C)c(C)s2)cn1
Percent Effect (30 µM, 30.03 µM): -31.23%

Cc1cnc(NC(=O)c2csc(NCC(C)C)n2)s1
Percent Effect (30 µM, 30.03 µM): 4.824%

Cc1[nH]/c(=N\C(=O)c2csc(NCC(C)C)n2)sc1C
Percent Effect (30 µM, 30.03 µM): 99.84%

Cc1cs/c(=N/C(=O)c2csc(NCC(C)C)n2)[nH]1
Percent Effect (30 µM, 30.03 µM): 86.34%

CC(C)CNc1nc(C(=O)/N=c2\[nH]nc(C(C)(C)C)s2)cs1
Percent Effect (30 µM, 30.03 µM): -9.789%

Cc1cccc(NC(=O)c2csc(NCC(C)C)n2)n1
Percent Effect (30 µM, 30.03 µM): -6.262%

O=C(O)C(F)(F)F.O=C(c1cscn1)N1CC[C@@H]2[C@@H]1CCN2C1CCOCC1
Percent Effect (30.3 µM, […]): -53.41%

O=C(O)C(F)(F)F.O=C(c1ccccn1)N1CCc2ncc(Cn3cccn3)n2CC1
Percent Effect (30.3 µM, […]): -7.142%

Cc1ccc(S(=O)(=O)N2C[C@H]3C[C@H](NC(=O)c4cnn(C)c4)[C@H]3C2)cc1
Percent Effect (30.3 µM, […]): -2.175%

COc1c(CNCc2cccc(Cn3ccnc3C)c2)c(C)nn1C.Cl
Percent Effect (30.3 µM, […]): -2.374%
Percent Effect (10 mM, 10 mM as filed; unlikely as a test dose): -46.4%

CC(C)c1nc2c(n1C)CCN(Cc1nc(-c3ccoc3)no1)C2
Percent Effect (30.3 µM, […]): -0.2084%

Cn1c(C2CC2)nc2c1CCN(Cc1nc(-c3ccsc3)no1)C2
Percent Effect (30.3 µM, […]): -7.992%

CC(C)c1nc2c(n1C)CCN(Cc1nc(-c3ccsc3)no1)C2
Percent Effect (30 µM, 30.03 µM): 59.36%

COc1ccc(CN(C)[C@@H]2COC[C@H]2c2ccc(F)cc2)c(OC)c1.O=C(O)CC(O)(CC(=O)O)C(=O)O
Percent Effect (30.3 µM, […]): 4.622%

Br.CCOc1ccc(N(CC(=O)c2ccccc2)C2=NCCCCC2)cc1
Percent Effect (30 µM, 30.03 µM): 25.81%

COc1ccccc1CN1C[C@@H]2CN(C(C)=O)CCO[C@@H]2C1.O=C(O)C(F)(F)F
Percent Effect (30.3 µM, […]): -77.53%

CN(Cc1nc(N2CCCC2)ncc1-c1ccncc1)C(=O)C(C)(C)C.Cl
Percent Effect (30.3 µM, […]): 34.69%

O=C(N[C@@H]1CCCNC1)C1(Oc2ccc(Cl)cc2)CCNCC1
Percent Effect (30 µM, 30.03 µM): -80.08%

Cc1ccc(OC2(C(=O)N(C)Cc3ccoc3)CCNCC2)cc1
Percent Effect (30.3 µM, […]): 91.09%

CN(Cc1ccoc1)C(=O)C1(Oc2ccc(Cl)cc2)CCNCC1
Percent Effect (30.3 µM, […]): 99.82%

CN(Cc1ccncn1)C(=O)C1(Oc2ccc(Cl)cc2)CCNCC1
Percent Effect (30.3 µM, […]): -35.89%

Cc1ccc(OC2(C(=O)NC(C)Cc3ccncc3)CCNCC2)cc1 (stereo unspecified)
Percent Effect (30 µM, 30.03 µM): -4.697%

CN(C)C(=O)C1(Oc2ccc(Cl)cc2)CCNCC1
Percent Effect (30.3 µM, […]): -28.66%

CC(C)CN1CCC2(CCN(Cc3ccsc3)CC2)C1=O
Percent Effect (30.3 µM, […]): 2.917%

CC(C)CNC(=O)N1CCC2(CC1)OC(C(N)=O)Cn1ccnc12.O=C(O)C(F)(F)F (stereo unspecified)
Percent Effect (30.3 µM, […]): -37.34%

COCC[C@]1(O)CCN(Cc2nnc(C)s2)C[C@H]1C
Percent Effect (30.3 µM, […]): -14.31%

O=C(O)C(F)(F)F.O=C(c1cccnc1)N1CCCC2(COCCN(c3ccccc3)C2)C1 (stereo unspecified)
Percent Effect (30.3 µM, […]): -43.99%

Cc1ccc(CN2CC[C@@H](O)[C@@H]2Cc2cnn(C)c2)o1.O=C(O)C(F)(F)F
Percent Effect (30.3 µM, […]): -387.9%

CNC(=O)C1(CCCc2ccncc2)CCCCN1.Cl (stereo unspecified)
Percent Effect (30.3 µM, […]): -5.403%

COCCOC1CCN(C(C(=O)O)c2ccc(OC)c(F)c2)CC1 (stereo unspecified)
Percent Effect (30.3 µM, […]): -2.66%

O=C(O)c1cc(/C=C/c2cccc3ccccc23)ncn1
Percent Effect (30 µM, 30.03 µM): 18.14%

Cn1ccnc1CN1CCC2(COCCN(S(=O)(=O)C3CC3)C2)C1 (stereo unspecified)
Percent Effect (30.3 µM, […]): 11.66%

Cn1ccnc1CN1CCC2(COCCN(Cc3ccsc3)C2)C1 (stereo unspecified)
Percent Effect (30 µM, 30.03 µM): 61.78%

Cn1ccnc1CN1CCC2(CC1)COCCN(c1ncccn1)C2
Percent Effect (30.3 µM, […]): 7.51%
